# Reference: PubChem BioAssay (Tox21)
# Several values for one entry are separate records, joined by “and”; a condition that tells them apart may be missing. Identical values can stand only once. Results filed as inconclusive are left out. Entries that show only a call come without a potency. More than one record can exist for a structure, and the calls need not agree. Activity calls are given as the source filed them. Unless noted, calls follow the shape of the full dose curve.
# Columns and labels:
# [1] = Nuclear factor erythroid 2-related factor 2/antioxidant responsive element (Nrf2/ARE) small molecule agonists: luciferase reporter gene qHTS assay in human keratinocytes (AID 1919969); conditions: KeratinoSens HaCaT ARE-luciferase, luminescence, 24 h; series mostly up to 92.4 µM; also: nearly all actives have a fitted effect of over 35% in size; also: potency is read from the fitted curve at half-maximal effect
# [2] = molecular target: Gonadotropin-releasing hormone receptor (Homo sapiens) (UniProt P30968); assay: Human gonadotropin-releasing hormone receptor (GnRHR) small molecule agonists, calcium flux assay in GnRHR-HEK293 cells (AID 1920063); conditions: calcium flux fluorescence, agonist mode; series mostly up to 57.6 µM; also: nearly all actives have a fitted effect of over 35% in size
# Chain of Gonadotropin-releasing hormone receptor (Homo sapiens) (P30968 whole entry, looked up): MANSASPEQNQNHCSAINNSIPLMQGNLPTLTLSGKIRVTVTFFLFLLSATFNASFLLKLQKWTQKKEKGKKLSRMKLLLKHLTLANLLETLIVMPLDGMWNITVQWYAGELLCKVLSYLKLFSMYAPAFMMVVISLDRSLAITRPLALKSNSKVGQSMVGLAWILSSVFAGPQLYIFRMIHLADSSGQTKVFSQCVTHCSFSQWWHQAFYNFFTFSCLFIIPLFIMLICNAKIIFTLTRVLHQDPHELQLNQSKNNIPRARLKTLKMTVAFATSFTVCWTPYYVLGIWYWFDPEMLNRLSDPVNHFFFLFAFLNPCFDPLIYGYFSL
# How it was run: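 Compounds dissolved in DMSO are pin-transferred onto dye-loaded GnRHR-HEK293 cells, which were seeded 18 h before at 37 C/5% CO2. Calcium signal is read as fluorescence intensity at 1 s intervals for 3 min.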
# [3] = molecular target: KiSS-1 receptor (Homo sapiens) (UniProt Q969F8); assay: Human kisspeptin (KISS1R) small molecule agonists, calcium flux assay in KISS1R-HEK293 cells (AID 1920064; active = well fitted activation curve with a large enough effect in the repeat runs); conditions: KISS1R-HEK293, calcium flux fluorescence, agonist; series mostly up to 76.8 µM
# Chain of KiSS-1 receptor (Homo sapiens) (Q969F8 whole entry, looked up): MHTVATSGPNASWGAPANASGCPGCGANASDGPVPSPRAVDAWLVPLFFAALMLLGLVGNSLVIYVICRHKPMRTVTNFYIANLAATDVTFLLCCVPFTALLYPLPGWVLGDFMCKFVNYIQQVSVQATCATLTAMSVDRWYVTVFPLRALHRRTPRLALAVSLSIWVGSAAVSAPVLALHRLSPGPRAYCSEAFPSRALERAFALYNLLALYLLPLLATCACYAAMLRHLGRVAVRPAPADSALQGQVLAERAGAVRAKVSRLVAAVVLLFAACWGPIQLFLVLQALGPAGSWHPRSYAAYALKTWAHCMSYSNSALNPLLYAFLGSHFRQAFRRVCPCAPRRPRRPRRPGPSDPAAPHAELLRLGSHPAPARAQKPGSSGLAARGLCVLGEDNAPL
# How it was run: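 Cell line: HEK293, stable human KISS1R. Dye loading 1 h at 37 C after 18 h culture. Read: kinetic fluorescence, 480/540 nm, 3 min at 1 s intervals.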
# [4] = G protein-coupled receptor (GPCR) small molecule agonists, calcium flux assay: HEK293 wild type cell line counter screen (AID 1920065); conditions: HEK293 WT calcium flux, fluorescence, agonist mode; series mostly up to 57.6 µM
# How it was run: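 Tox21 10K compounds, 15 concentrations each in triplicate, pin-transferred in DMSO onto dye-loaded cells; kinetic read at 480/540 nm for 3 min, 1 s intervals.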
# [5] = p53 small molecule agonists, cell-based qHTS assay with human liver microsomes (AID 1963577); conditions: HCT-116 p53RE-bla with human liver microsomes, ratio, 16 h; series mostly up to 66 µM;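 also: p53 response element beta-lactamase reporter cells with liver microsomes plus NADPH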
# How it was run: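 Metabolically competent format: test substances, human liver microsomes and NADPH (both 0.5 mg/mL final) incubated with p53RE-bla cells 16 h at 37 C. Beta-lactamase reporter signal then quantified by fluorescence.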
# [6] = p53 small molecule agonists, cell-based qHTS assay with human liver microsomes: qHTS cell viability counter screen (AID 1963579); conditions: p53RE-bla HCT-116 viability, ATP luminescence, 16 h, HLM; series mostly up to 66 µM; also: nearly all actives have a fitted effect of over 45% in size
# How it was run: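 Tox21 library compounds, delivered from DMSO stocks, were tested on p53RE-bla cells together with 0.5 mg/mL human liver microsomes and 0.5 mg/mL NADPH (final) over 16 h at 37 C; CellTiter-Glo luminescence served as the cytotoxicity measure.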
# [7] = p53 small molecule agonists, cell-based qHTS assay with rat liver microsomes: qHTS cell viability counter screen (AID 1963580); conditions: p53RE-bla HCT-116 + rat microsomes, ATP viability, 16 h; series mostly up to 66 µM; also: nearly all actives have a fitted effect of over 45% in size
# How it was run: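 Luminescent ATP readout (CellTiter-Glo, 30 min at room temperature) reports viability of p53RE-bla HCT-116 cells after 16 h at 37 C with test compounds under metabolic activation by rat liver microsomes and NADPH at 0.5 mg/mL final each.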
# [8] = p53 small molecule agonists, cell-based qHTS assay: qHTS cell viability counter screen (AID 1963581); conditions: p53RE-bla HCT-116 viability, ATP luminescence, 16 h; series mostly up to 66 µM; also: nearly all actives have a fitted effect of over 45% in size; also: potency is read from the fitted curve at half-maximal effect
# How it was run: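 ATP content measured by luminescence in HCT-116 p53RE-bla cells treated 16 h at 37 C, same wells as the reporter screen.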
# [9] = molecular target: 5-hydroxytryptamine receptor 2A (Homo sapiens) (UniProt P28223); assay: 5-hydroxytryptamine receptor 2A (HTR2A) small molecule agonists, cell-based qHTS assay (AID 1963587); conditions: HTR2A-CHO cells, calcium flux fluorescence, agonist mode; series mostly up to 76.8 µM; also: nearly all actives have a fitted effect of over 30% in size; also: potency is read from the fitted curve at half-maximal effect
# Chain of 5-hydroxytryptamine receptor 2A (Homo sapiens) (P28223 whole entry, looked up): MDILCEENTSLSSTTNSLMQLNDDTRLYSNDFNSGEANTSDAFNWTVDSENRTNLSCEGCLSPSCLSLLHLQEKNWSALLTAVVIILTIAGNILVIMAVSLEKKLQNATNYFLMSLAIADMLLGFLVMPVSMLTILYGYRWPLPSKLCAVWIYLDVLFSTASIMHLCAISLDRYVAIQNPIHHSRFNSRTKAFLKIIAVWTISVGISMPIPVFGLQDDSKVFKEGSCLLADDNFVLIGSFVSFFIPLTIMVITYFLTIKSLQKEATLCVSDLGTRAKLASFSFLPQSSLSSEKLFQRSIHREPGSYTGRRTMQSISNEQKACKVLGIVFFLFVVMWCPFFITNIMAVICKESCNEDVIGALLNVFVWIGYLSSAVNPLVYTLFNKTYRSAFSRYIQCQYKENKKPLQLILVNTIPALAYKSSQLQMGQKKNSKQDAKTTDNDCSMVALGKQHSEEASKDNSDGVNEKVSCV
# How it was run: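 HTR2A-CHO cells, plated 18 h at 37 C/5% CO2, dye-loaded 1 h at 37 C; compounds in DMSO added by pin tool (agonist mode). Intracellular calcium flux read as kinetic fluorescence on FDSS over 2 min at 1 s intervals.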
# [10] = molecular target: Muscarinic acetylcholine receptor M1 (Homo sapiens) (UniProt P11229); assay: Cholinergic receptor muscarinic 1 (CHRM1) small molecule antagonists, cell-based qHTS assay (AID 1963588); conditions: CHRM1-CHO antagonist mode, calcium flux fluorescence; series mostly up to 61.5 µM; also: nearly all actives have a fitted effect of over 40% in size; also: potency is read from the fitted curve at half-maximal effect
# Chain of Muscarinic acetylcholine receptor M1 (Homo sapiens) (P11229 whole entry, looked up): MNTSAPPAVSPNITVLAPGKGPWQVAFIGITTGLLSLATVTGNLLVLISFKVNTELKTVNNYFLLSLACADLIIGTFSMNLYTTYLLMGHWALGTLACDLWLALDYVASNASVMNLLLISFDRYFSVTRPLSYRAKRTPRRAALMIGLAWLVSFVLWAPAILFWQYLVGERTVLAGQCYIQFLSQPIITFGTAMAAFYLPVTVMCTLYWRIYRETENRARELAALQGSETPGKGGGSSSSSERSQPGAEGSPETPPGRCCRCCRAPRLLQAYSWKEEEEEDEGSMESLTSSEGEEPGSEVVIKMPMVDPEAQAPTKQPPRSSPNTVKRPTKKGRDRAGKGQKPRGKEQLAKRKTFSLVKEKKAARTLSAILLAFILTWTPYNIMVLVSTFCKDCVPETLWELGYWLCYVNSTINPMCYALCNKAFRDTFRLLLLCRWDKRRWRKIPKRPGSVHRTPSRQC
# How it was run: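 Compounds were tested at 15 concentrations in three independent runs. Dye-loaded CHRM1-CHO cells were exposed 5 min at room temperature before stimulation by acetylcholine added at 50nM. Intracellular calcium was read kinetically on FDSS for 3 min.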
# [11] = molecular target: Muscarinic acetylcholine receptor M1 (Homo sapiens) (UniProt P11229); assay: Cholinergic receptor muscarinic 1 (CHRM1) small molecule agonists, cell-based qHTS assay (AID 1963589); conditions: CHRM1-CHO cells, agonist mode, calcium flux fluorescence; series mostly up to 76.8 µM; also: nearly all actives have a fitted effect of over 35% in size
# How it was run: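 Homogeneous fluorescence calcium flux, agonist mode. Human M1-expressing CHO cells; compound dosed at 15 concentrations, three independent runs; signal sampled every 1 sec.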
# [12] = cAMP Responsive Elements (CRE) small molecule antagonists, cell-based qHTS assay (AID 1963591; active = well fitted inhibition curve with a large enough effect in the signal ratio in the repeat runs, not every such curve was filed as active; the % refers to the signal ratio); conditions: CRE-bla HEK293T, beta-lactamase FRET ratio; series mostly up to 92.4 µM
# How it was run: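 First, CRE-bla HEK293T cells settled 18 h at 37 C. Next, compound and 0.25 uM final NKH477 were applied for 3 h. Last, LiveBLAzer B/G substrate was loaded for 2 h at room temperature.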
# [13] = molecular target: Beta-2 adrenergic receptor (Homo sapiens) (UniProt P07550); assay: Adrenergic beta2 receptor (ADRB2) small molecule antagonists, cell-based qHTS assay (AID 1963592); conditions: CHO-ADRB2 cells, isoproterenol-stimulated cAMP HTRF ratio, 0.5 h; series mostly up to 92.4 µM; also: nearly all actives have a fitted effect of over 50% in size; also: potency is read from the fitted curve at half-maximal effect
# Chain of Beta-2 adrenergic receptor (Homo sapiens) (P07550 whole entry, looked up): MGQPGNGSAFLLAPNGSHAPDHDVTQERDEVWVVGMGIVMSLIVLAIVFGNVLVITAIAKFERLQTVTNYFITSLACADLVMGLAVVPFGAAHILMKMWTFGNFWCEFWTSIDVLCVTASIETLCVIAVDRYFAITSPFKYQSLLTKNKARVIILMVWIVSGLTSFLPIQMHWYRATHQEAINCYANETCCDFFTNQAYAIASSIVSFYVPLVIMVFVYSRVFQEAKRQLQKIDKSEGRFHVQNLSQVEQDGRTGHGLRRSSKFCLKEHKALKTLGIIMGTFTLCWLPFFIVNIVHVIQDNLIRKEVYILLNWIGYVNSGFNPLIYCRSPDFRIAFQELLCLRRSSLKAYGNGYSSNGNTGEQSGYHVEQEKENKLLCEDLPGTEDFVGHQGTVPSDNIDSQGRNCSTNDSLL
# How it was run: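 Assay format: CHO-ADRB2 cells, 18-20hr seeding at 37C/5% CO2, then compound plus 1nM isoproterenol agonist mix for 0.5hr RT. Homogeneous time-resolved fluorescence cAMP detection after 1hr, expressed as 665/615 nm ratio.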
# [14] = molecular target: D(2) dopamine receptor (Homo sapiens) (UniProt P14416); assay: Dopamine D2 receptor (DRD2) small molecule agonists, cell-based qHTS assay (AID 1963594); conditions: HEK293-DRD2 cAMP HTRF, agonist mode, 30 min; series mostly up to 92.4 µM; also: nearly all actives have a fitted effect of over 35% in size
# Chain of D(2) dopamine receptor (Homo sapiens) (P14416 whole entry, looked up): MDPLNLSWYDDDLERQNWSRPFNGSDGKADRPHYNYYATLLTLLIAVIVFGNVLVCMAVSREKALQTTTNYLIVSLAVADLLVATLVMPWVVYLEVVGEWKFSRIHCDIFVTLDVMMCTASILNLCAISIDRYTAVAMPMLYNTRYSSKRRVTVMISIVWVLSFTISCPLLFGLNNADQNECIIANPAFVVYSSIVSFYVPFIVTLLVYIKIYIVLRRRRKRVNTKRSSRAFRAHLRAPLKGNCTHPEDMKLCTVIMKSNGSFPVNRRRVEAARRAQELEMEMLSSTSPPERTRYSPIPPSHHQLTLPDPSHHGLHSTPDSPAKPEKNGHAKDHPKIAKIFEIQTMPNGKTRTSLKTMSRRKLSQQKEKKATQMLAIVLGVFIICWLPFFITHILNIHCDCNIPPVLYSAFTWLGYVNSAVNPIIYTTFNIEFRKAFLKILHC
# How it was run: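 HEK293 cells stably expressing DRD2 were cultured 24 h at 37 C, then given Ro20-1724 (0.1 mM final) and compounds for 10 min at room temperature. NKH477 (200nM) was then added for 30 min. cAMP was read by HTRF.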
# [15] = molecular target: D(2) dopamine receptor (Homo sapiens) (UniProt P14416); assay: Dopamine D2 receptor (DRD2) small molecule antagonists, cell-based qHTS assay (AID 1963595; active = well fitted inhibition curve with a large enough effect in the signal ratio in the repeat runs, with a control signal flat; the % refers to the signal ratio; also: potency is read from the fitted curve at half-maximal effect); conditions: HEK293-DRD2 cAMP HTRF antagonist mode; series mostly up to 92.4 µM
# How it was run: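 DRD2-HEK293; 0.1 mM Ro20-1724; cpd 10 min RT; NKH477 200 nM + quinpirole 12 nM, 30 min RT; HTRF cAMP (cAMP-d2/anti-cAMP cryptate), 665/620 nm ratio after 1 h.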
# [16] = p53 small molecule agonists, cell-based qHTS assay with rat liver microsomes (AID 1963578); conditions: HCT-116 p53RE-bla, beta-lactamase ratio, 16 h; series mostly up to 66 µM
# How it was run: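 Each plate received p53RE-bla cells, then compound, then rat liver microsomes and NADPH (both 0.5 mg/mL final). Plates were held 16 h at 37 C, and beta-lactamase activity was detected with LiveBLAzer over 2 h.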
# [17] = molecular target: 5-hydroxytryptamine receptor 2A (Homo sapiens) (UniProt P28223); assay: 5-hydroxytryptamine receptor 2A (HTR2A) small molecule antagonists, cell-based qHTS assay (AID 1963586); conditions: HTR2A-CHO cells, DOI-induced calcium flux, fluorescence; series mostly up to 61.5 µM; also: nearly all actives have a fitted effect of over 45% in size; also: potency is read from the fitted curve at half-maximal effect
# How it was run: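 CHO cells stably expressing human HTR2A were plated for 18 h at 37 C, then loaded with calcium dye for 1 h. Compounds were preincubated 5 min at room temperature before DOI (4 nM solution) was added. Kinetic fluorescence was read for 3 min.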
# [18] = cAMP Responsive Elements (CRE) small molecule agonists, cell-based qHTS assay (AID 1963590); conditions: CRE-bla HEK293T, beta-lactamase FRET ratio, 3 h; series mostly up to 92.4 µM
# How it was run: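 HEK 293T cells stably bearing CRE-bla were plated at 2,000 cells per well and rested 18 h. Compounds, positive controls or DMSO were added for 3 h at 37 C. LiveBLAzer B/G substrate was then loaded for 2 h at room temperature.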
# [19] = p53 small molecule agonists, cell-based qHTS assay (AID 1963582; active = well fitted activation curve with a large enough effect in the signal ratio in the repeat runs, not every such curve was filed as active; the % refers to the signal ratio); conditions: HCT-116 p53RE-bla reporter, beta-lactamase FRET ratio, 16 h; series mostly up to 66 µM
# How it was run: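 16 h compound exposure (37 C) of p53 response element–bla cells, preceded by 5 h recovery at 37 C/5% CO2; read-out via LiveBLAzer B/G FRET substrate, 2 h RT, fluorescence intensity.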
# [20] = molecular target: Beta-2 adrenergic receptor (Homo sapiens) (UniProt P07550); assay: Adrenergic beta2 receptor (ADRB2) small molecule agonists, cell-based qHTS assay (AID 1963593); conditions: CHO-ADRB2 cells, cAMP HTRF, 30 min; series mostly up to 92.4 µM;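 also: CHO cells stably overexpressing human ADRB2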
# How it was run: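 CHO cells stably over-expressing ADRB2 were plated overnight at 37C, then dosed with compounds plus a stimulation mix containing 100uM IBMX and 25uM Ro-20-1724 for 0.5hr at room temperature. cAMP was measured by HTRF competition, 1hr.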
Structure (SMILES),Potency [1],Potency [2],Potency [3],Potency [4],Potency [5],Potency [6],Potency [7],Potency [8],Potency [9],Potency [10],Potency [11],Potency [12],Potency [13],Potency [14],Potency [15],Potency [16],Potency [17],Potency [18],Potency [19],Potency [20]
Oc1c(Cl)cc(Cl)c(Cl)c1Cl,inactive,inactive,inactive,inactive,inactive,inactive,inactive,inactive,inactive,inactive,inactive,inactive,inactive,inactive,inactive,–,–,–,–,–
CCCCCCCCCCC=CC1CC(=O)OC1=O (centres undefined),inactive,inactive,inactive,inactive,–,inactive,inactive,inactive,inactive,–,inactive,inactive,inactive,–,inactive,inactive,inactive,inactive,–,–
COC(=O)c1cccc(C(=O)OC)c1,inactive,–,inactive,inactive,inactive,–,inactive,inactive,–,inactive,inactive,inactive,inactive and 15.4 µM (active),–,inactive,inactive,inactive,inactive,inactive,inactive
c1ccc(OCCOc2ccccc2)cc1,–,inactive,inactive,inactive,inactive,inactive,inactive,inactive,inactive,inactive,inactive,inactive,inactive,inactive,inactive,inactive,inactive,inactive,inactive,inactive
COc1ccccc1OCC(O)CO (centres undefined),inactive,inactive,inactive,inactive,–,inactive,inactive,inactive,–,–,–,–,inactive,inactive,inactive,inactive,–,inactive,inactive,inactive
CC(=O)c1ccc(O)cc1,–,inactive,inactive,inactive,–,inactive,–,inactive,inactive,inactive,inactive,inactive,inactive,inactive,inactive,inactive,inactive,inactive,inactive,inactive
CC(=O)c1ccccn1,–,inactive,inactive,inactive,inactive,inactive,inactive,inactive,inactive,inactive,inactive,inactive,inactive,inactive,inactive,inactive,inactive,inactive,–,–
CC(=O)[C@H]1CC[C@H]2[C@@H]3CC=C4C[C@@H](O)CC[C@]4(C)[C@H]3CC[C@]12C,inactive,inactive,inactive,inactive,inactive,–,–,inactive,inactive,inactive,inactive,inactive,inactive,inactive,inactive,inactive,inactive,inactive,inactive,inactive
CC(C)[N+](C)(CCOC(=O)C1c2ccccc2Oc2ccccc21)C(C)C,inactive,inactive,inactive,inactive,inactive,–,inactive,–,inactive,–,inactive,inactive,inactive,inactive,inactive,inactive,inactive,inactive,inactive,inactive
C=CC(=O)OCCC(=O)O,inactive,–,inactive,inactive,inactive,inactive,inactive,inactive,inactive,inactive,inactive,inactive,inactive,inactive,inactive,–,inactive,inactive,inactive,inactive
C/C=C/c1ccc(OC)cc1,inactive,inactive,inactive,inactive,–,inactive,inactive,inactive,inactive,inactive,inactive,inactive,–,inactive,inactive,–,inactive,inactive,–,inactive
C=CCc1ccc(O)c(OC)c1,inactive,inactive,inactive,inactive,inactive,inactive,inactive,inactive,–,–,–,inactive,–,inactive,inactive,–,–,inactive,inactive,–
O=C(O)c1ccccc1,inactive,inactive,inactive,inactive,–,inactive,inactive,inactive,–,–,–,inactive,inactive,inactive,inactive,–,–,inactive,inactive,–
CCCCCCCCCCCC[N+](C)(C)Cc1ccccc1,inactive,–,inactive,inactive,–,–,inactive,49.7 µM (active) and 22.3 µM (active),48 µM (active),1.02 µM (active) and 650 nM (active),inactive,–,inactive,–,inactive and 59.2 µM (active) and 29.8 µM (active),–,1.3 µM (active) and inactive and 16.3 µM (active),–,–,–
C/C=C(C)/C=C/C=C(C)C,60.4 µM (active) and 54.5 µM (active),inactive,inactive,inactive,–,inactive,inactive,inactive,–,inactive,inactive,inactive,inactive,inactive,inactive,inactive,inactive,inactive,inactive,inactive
COc1ccccc1O,inactive,inactive,inactive,inactive,inactive,inactive,inactive,inactive,inactive,–,inactive,inactive,inactive,inactive,inactive,–,–,inactive,inactive,inactive
